# Assay results taken from PubChem BioAssay AID1508649 (National Center for Advancing Translational Sciences (NCATS), 2021).
# Among all 43,000 compounds or so, about 830 (1.9%) were called active. Not shown: some 30% with an inconclusive outcome. The full list was thinned out, with actives kept by preference. Values without a mark were called inactive. Rule for the calls: active = clear falling dose curves in both reporters; inconclusive = both reporters move, but less clearly or upward; inactive = either reporter flat; the % is the NLuc reporter signal.
# Assay: Cell-based coincidence reporter assay to measure PMP22 gene transcription in S16 Pmp22-F2sN cells - Primary screen
# Conditions: S16 Pmp22-F2sN Schwann cells (luciferase reporters placed in the Pmp22 gene), FLuc/NLuc coincidence luminescence, 24 h; series mostly up to 57.5 µM; activity change, negative = inhibition: at the top concentration
# Description: Assay Provider: Jim Inglese Ph.D. National Center for Advancing Translational Science, National Institutes of Health, Rockville, MD CMT is a heterogeneous group of neurological disorders that affect approximately 1 in 2,500 people. In particular, the most common form of CMT, CMT1A is genetically linked to the duplication of the PMP22 gene which leads to Schwann cell overexpression, thus manifesting itself as a typical case of dose-sensitive diseases. To identify small molecule compounds that can mediate the expression of PMP22 we developed a phenotypic assay screening strategy by utilizing genome editing techniques to construct Schwann cell lines containing novel reporter technology to monitor the transcriptional or translational regulation of PMP22. For high sensitivity we use a bioluminescent reporter system embedded in the 3' UTR of the PMP22 gene (S16(c9) Pmp22-F2sN) to identify compounds that inhibit gene expression. […] We can further discriminate the effect of all transcriptionally active molecules on PMP22 translation or stability with an assay that incorporates a short NLuc peptide (HiBiT) at the C-terminus of expressed PMP22 (S16(f8) PMP22-HiBiT) allowing alpha complementation and luminescence detection of membrane-associated PMP22 protein. These assays were screened against the NCATS Sytravon Library Collection. Miniaturization of these assays to 1536-well plate format for quantitative high throughput screening (qHTS) yielded rich data sets immediately from the qHTS assay (S16(c9) Pmp22-F2sN), when compared with data from a cell viability assay (Cell TiterGlo) to identify compounds that decreased the output signals through cellular toxicity to streamline the selection process of actives for subsequent characterization using the HiBiT assay (S16(f8) PMP22-HiBiT).
# Cell-based coincidence reporter assay to measure PMP22 gene transcription in S16 Pmp22-F2sN cells PROTOCOL TABLE (format as described by Inglese J, Shamu CE and Guy RK. 2007) SEQUENCE No. (e.g., 1, 2, 3, etc.); […] (e.g., Cells, Incubation, Reagent, etc.); VALUE and DESCRIPTION. 1. Cells. Add 500-1,000 cells in 4 uL in growth media (DMEM High Glucose, No Phenol Red media + 10% heat-inactivated FBS + 1% Pen/Strep supplemented media) per well into Greiner 1536-well white/solid bottom high base, TC-treated plates. 2. Compounds. Library compounds and controls added at 23nL per well, transferred by Pin Tool. 3. Incubation. Incubate plates at 37C, 5% CO2, 95% RH for 24 h. 4. Reagent. Add 3.5uL Nano-Glo Dual-Luciferase Reporter Assay System reagent 1: Lysis and FLuc reagent per well of Greiner 1536-well plates. 5. Incubation. Incubate plates at room temperature for 10 min., protect from light. 6. Detector. FLuc luminescence measured using CCD-based camera (Viewlux). 7. Reagent. Add 3.5uL Nano-Glo Dual-Luciferase Reporter Assay System reagent 2: Stop&Glo reagent per well of Greiner 1536-well plates. 8. Incubation. Incubate plates at room temperature for 10 min., protect from light. 9. Detector. NLuc luminescence measured using CCD-based camera (Viewlux). NOTES (numbers refer to Sequence numbers above; values are from representative experiments) 6. Luminescence Read #1 (FLuc): Clear filter; Exposure = 10 sec, Gain = High, Speed = Slow, Binning = 2X 9. Luminescence Read #2 (NLuc): Clear filter; Exposure = 1 sec, Gain = High, Speed = Slow, Binning = 2X REFERENCES: 1. Inglese J, Shamu CE and Guy RK, Reporting data from high throughput screening of small molecule libraries, Nature Chemical Biology, 2007, 3(8): 438-441. doi.org/10.1038/nchembio0807-438 2. Yasgar A, Shinn P, Jadhav A, Auld DS, Michael S, Zheng W, Austin CP, Inglese J and Simeonov A, Compound Management for Quantitative High-Throughput Screening. J. Assoc. Lab. Auto., 2008, 13: 79-89. doi: 10.1016/j.jala.2007.12.004
# % is set by controls: 0 for no effect and ±100 for the full control effect; potency is the fitted concentration of half-maximal effect.
SMILES,"activity change, negative = inhibition [%]",Potency
CCC(C(=O)Nc1cccc(-c2nc3cccnc3s2)c1C)c1ccccc1 (centres undefined),-37.5,–
COc1ccc(CCNc2nc(-c3ccc(F)cc3)cc(C(F)(F)F)n2)cc1OC,-5.08,–
Cc1cccc(C2CC(=O)Oc3c2c(=O)n(C)c2ccccc32)c1 (centres undefined),-18.4,–
Cc1cc(C)cc(NC(=O)CCS(=O)(=O)c2cc3c4c(c2)CCN4C(=O)CC3)c1,-4.74,–
COc1cc(NC(=O)C2CCN(c3cnccn3)CC2)cc(OC)c1,-10.2,–
CCOc1ccc(NC(=O)c2c(NC(=O)Cc3ccccc3)sc3c2CCC(C)C3)cc1 (centres undefined),–,18.9 µM (active)
COc1ccccc1-c1cc(C(F)(F)F)nc(S(=O)(=O)CCCC(=O)Nc2cc(C)ccc2O)n1,-12.6,–
Cc1cc(C)c(NC(=O)CSc2nc3ccncc3[nH]2)c(C)c1,-45.4,–
Cc1ccc(-c2onc(C)c2C)cc1S(=O)(=O)Nc1ccccn1,1.02,–
O=C(c1ccc2c(c1)N(Cc1ccccc1F)C(=O)c1ccccc1S2(=O)=O)N1CCOCC1,-4.6,–
CCN(CC)C(=O)CSc1nc2ccsc2c(=O)n1Cc1ccccc1Cl,-22.1,–
COc1ccccc1CCNC(=O)c1cccn1-c1nnc(N2CCCCC2)s1,-23.5,–
COc1cc(NC(=O)NCC2CCN(Cc3ccc(C)cc3)CC2)cc(OC)c1OC,-8.67,–
COc1ccccc1NC(=O)CN1C(=O)c2ccccc2Sc2ccc(C(=O)N3CCCC3)cc21,-28,–
O=S(=O)(c1ccc2nc(NCc3ccccc3Cl)ccc2c1)N1CCCCC1,-32.7,–
O=C(CCCn1c(=O)c2cccn2c2cccnc21)NCc1ccc(F)cc1,–,17.9 µM (active)
Cc1ccc(-c2cc(C(F)(F)F)c(C#N)c(SCC(=O)Nc3ccccc3)n2)cc1,3.61,–
CCOC(=O)c1c(NC(=O)c2cc(-c3ccc(Cl)cc3)on2)sc2c1CCCC2,-8.48,–
O=C(CSc1oc(-c2ccco2)nc1S(=O)(=O)c1ccc(Cl)cc1)c1ccccc1,-14.8,–
O=C(Cc1ccccc1)Nc1sc2c(c1C(=O)Nc1ccc(Br)cc1)CCC2,-32.6,–
O=c1cc(COc2cccc(C(F)(F)F)c2)nc2sc3c(n12)CCCC3,-19.3,–
Cc1ccc(Nc2nc3ccccc3nc2-n2nc(C)cc2C)c(Cl)c1,-3.07,–

SMILES,"activity change, negative = inhibition [%]",Potency
Cn1nnnc1SCCCNCc1ccc(Cl)cc1,0.621,–
CC1=C(C(=O)OCc2ccc(C)cc2)C(c2c(Cl)cccc2Cl)CC(=O)N1 (centres undefined),-9.76,–
Cc1ccc(CCNC(=O)C2CCN(c3nnc(-n4cccc4CNc4ccc(C)cc4)s3)CC2)cc1,–,20 µM (active)
Cc1c(Cl)cccc1NC(=O)Cn1cc(C(=O)c2cccs2)c2ccccc21,–,8.91 µM (active)
CC1=Nc2cc(C(=O)NCc3ccc(C)cc3)ccc2Sc2ccc(Cl)cc21,-6.27,–
O=C(CC1Oc2ccccc2NC1=O)NCc1ccc(F)cc1 (centres undefined),-7.34,–
O=C(Nc1ccc(F)cc1F)c1cnn(-c2ccc(F)cc2)c1-n1cccc1,1.78,–
O=C(c1ccc2c(c1)N(Cc1ccc(F)cc1)C(=O)c1ccccc1S2(=O)=O)N1CCN(c2ccccn2)CC1,–,15.6 µM (active)
CCOC(=O)c1ccc(NC(=O)Cn2c(=O)n(-c3ccc(C)cc3)c(=O)c3c2cnn3C)cc1,3.69,–
CCC1CCCCN1CCCNC(=O)c1cc2c(Cl)nc3ccccc3c2s1 (centres undefined),–,17.8 µM (active)
COc1ccccc1-c1cc2nc(C)c(CCC(=O)O)c(C)n2n1,27.9,–
COc1ccc(C2Sc3ccccc3NC3=C2C(=O)c2ccccc23)c(OC)c1OC (centres undefined),–,7.27 µM (active)
CCOC(=O)c1sc(NC(=O)/C=C/c2ccc(C(C)C)cc2)c(C(=O)OCC)c1C,-30.7,–
Fc1ccc(-c2nc(Nc3cccc(Cl)c3)nc3c2COc2ccccc2-3)cc1,1.62,–
Cc1cc(C)cc(-n2c(SCC(=O)NCC3CCCO3)nc3c([nH]c4ccccc43)c2=O)c1 (centres undefined),-19.2,–
O=C(CSc1nnc(-c2ccccc2F)o1)Nc1cccc(C(F)(F)F)c1,5.33,–
CCc1ccc(S(=O)(=O)n2ccnc2)cc1,0.251,–
CCS(=O)(=O)c1ncc(N(Cc2ccc(F)cc2)Cc2ccco2)c(C(=O)Nc2cc(C)ccc2C)n1,1.94,–
Cc1ccc2oc(C(=O)Nc3ccc(S(=O)(=O)N4CCCCCC4)cc3)cc(=O)c2c1,-11,–
CCOCCCNC(=O)c1ccc2nc(CCc3ccccc3)oc2c1,0.539,–
Cc1c(-c2nc(-c3ccc4c(c3)OCO4)no2)nnn1-c1ccc(Br)cc1F,-12.3,–
CC(=O)Nc1cc(C(=O)NCc2ccc(F)cc2)ccc1Sc1ccc(F)cc1,-18.1,–
